According to PubChem BioAssay (NCI):
This is part of a sample that, as a whole, favours compounds with a hit. Of some 83,000 tested, about 20% had one in any assay.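 48-hour exposure, single concentration, 96-well plates; percent growth endpoint where 0 means no net growth. Active: below 10.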 The source made the active and inactive calls.

Tests used:
Assay in all cases: NCI-60 one-dose screen, 48 h (100 = growth as untreated, 0 = no growth, -100 = all killed)
Settings in all cases: 10 µM unless noted
NCI-H23 lung = tested on: NCI-H23 lung
NCI-H226 lung = tested on: NCI-H226 lung
NCI-H322M lung = tested on: NCI-H322M lung
HOP-62 NSCLC = tested on: HOP-62 NSCLC
NCI-H460 lung = tested on: NCI-H460 lung
HOP-92 NSCLC = tested on: HOP-92 NSCLC
NCI-H522 lung = tested on: NCI-H522 lung
A549/ATCC NSCLC = tested on: A549/ATCC NSCLC
786-0 renal = tested on: 786-0 renal
COLO 205 colon = tested on: COLO 205 colon

Measured: growth

C#CCn1c(-c2cc(OC)c(OC)cc2Br)nc(-c2ccccc2)c1-c1ccccc1
active: COLO 205 colon 8.73%
inactive: NCI-H23 lung 42.5% | NCI-H226 lung 66% | NCI-H322M lung 28.6% | HOP-62 NSCLC 72.8% | NCI-H460 lung 10.8% | HOP-92 NSCLC 41.9% | NCI-H522 lung 17.4% | A549/ATCC NSCLC 31.2% | 786-0 renal 48.8%

Cc1cn([C@]2(CF)O[C@H](CO)C2C)c(=O)[nH]c1=O (stereo not given in full)
inactive: NCI-H23 lung 111% | NCI-H226 lung 111% | NCI-H322M lung 108% | HOP-62 NSCLC 62.8% | NCI-H460 lung 125% | HOP-92 NSCLC 107% | NCI-H522 lung 87.1% | A549/ATCC NSCLC 109% | 786-0 renal 101% | COLO 205 colon 108%

Cc1cccc(Cc2cnc(NC(=O)CCc3ccc(C)o3)s2)c1
inactive: NCI-H23 lung 35.3% | NCI-H226 lung 35.1% | NCI-H322M lung 45.9% | HOP-62 NSCLC 47.5% | HOP-92 NSCLC 64.9% | A549/ATCC NSCLC 26.1% | 786-0 renal 29.8%
active: NCI-H460 lung 4.15% | NCI-H522 lung 4.74% | COLO 205 colon -9.57%

O=S(=O)(CCN1CCOCC1)Nc1cncc(-c2ccc3ncnc(Nc4ccc(F)c(Cl)c4)c3c2)c1
inactive: NCI-H23 lung 74.8% | NCI-H226 lung 84.8% | NCI-H322M lung 33.8% | HOP-62 NSCLC 40% | NCI-H460 lung 98.6% | HOP-92 NSCLC 13% | NCI-H522 lung 54.8% | A549/ATCC NSCLC 77.2% | 786-0 renal 58.9% | COLO 205 colon 64.9%

COc1ccc(C2=NN(C(=O)COc3ccc(Cl)cc3)C(O)(c3cc(F)c(Cl)cc3Cl)C2)cc1OC (stereo not given)
active: HOP-92 NSCLC -44.8% | NCI-H522 lung -66.4% | 786-0 renal -74.9% | COLO 205 colon -56.6%
inactive: NCI-H23 lung 49.7% | NCI-H226 lung 82.2% | NCI-H322M lung 88.8% | HOP-62 NSCLC 75.4% | NCI-H460 lung 32.9% | A549/ATCC NSCLC 81.3%

CCCC(=O)Oc1ccc(/C(=C(\C)c2ccc(Cl)cc2)c2ccc(OCCN(CC)CC)cc2)cc1
active: NCI-H23 lung -33.4% | HOP-62 NSCLC -57.1% | NCI-H460 lung -83.9% | HOP-92 NSCLC -13.1% | NCI-H522 lung -55% | A549/ATCC NSCLC -51% | 786-0 renal -89.6% | COLO 205 colon -84%
inactive: NCI-H226 lung 68.4% | NCI-H322M lung 24.1%

Cc1cn(-c2cc(C(=O)Nc3cccc(-n4ccc5c(NC(=O)c6ccccc6)nccc54)c3)cc(C(F)(F)F)c2)cn1
active: NCI-H460 lung -13.3% | HOP-92 NSCLC -6.29% | NCI-H522 lung -7.45% | A549/ATCC NSCLC -19% | 786-0 renal -70.6% | COLO 205 colon -20.1%
inactive: NCI-H23 lung 22.5% | NCI-H226 lung 33.8% | NCI-H322M lung 32.9% | HOP-62 NSCLC 31.5%

COc1ccc2c(c1)/C(=C/c1c(-c3cc(OC)c(OC)c(OC)c3Br)nc3sccn13)C(=O)N2
inactive: NCI-H23 lung 101% | NCI-H226 lung 86.1% | NCI-H322M lung 88.9% | HOP-62 NSCLC 59.2% | NCI-H460 lung 111% | HOP-92 NSCLC 60.8% | NCI-H522 lung 68.1% | A549/ATCC NSCLC 101% | 786-0 renal 93.4% | COLO 205 colon 117%

CC(C)CNCC(O)COc1ccc(C(C)(C)c2ccc(OCC(O)CNCC(C)C)cc2)cc1 (stereo not given)
active: NCI-H460 lung -22.2% | COLO 205 colon -65.8%
inactive: NCI-H23 lung 84.4% | NCI-H226 lung 88.2% | NCI-H322M lung 81.3% | HOP-62 NSCLC 64.3% | HOP-92 NSCLC 20.2% | NCI-H522 lung 26.4% | A549/ATCC NSCLC 37.5% | 786-0 renal 26.1%

CC(=O)N1N=C(CCC(=O)c2nc3ccc([N+](=O)[O-])cc3[nH]2)OC1c1ccc(O)cc1 (stereo not given)
inactive: NCI-H23 lung 93.2% | NCI-H226 lung 101% | NCI-H322M lung 99% | HOP-62 NSCLC 91.2% | NCI-H460 lung 103% | HOP-92 NSCLC 118% | NCI-H522 lung 51.3% | A549/ATCC NSCLC 106% | 786-0 renal 106% | COLO 205 colon 92.3%

COc1cc(NC(=O)c2cc(OC)c3ccn(C)c3c2)cc2c1C[C@]1(C)CC[C@@H](O)C(C)(C)[C@H]1O2
active: 786-0 renal -1.08%
inactive: NCI-H23 lung 79.9% | NCI-H226 lung 106% | NCI-H322M lung 90.4% | HOP-62 NSCLC 46.1% | NCI-H460 lung 49.2% | HOP-92 NSCLC 44.6% | NCI-H522 lung 76.1% | A549/ATCC NSCLC 63.6% | COLO 205 colon 51.7%

N#Cc1c2c(c(N)[nH]c1=O)C(=O)NC2(O)c1ccccc1 (stereo not given)
inactive: NCI-H23 lung 98.8% | NCI-H226 lung 99.2% | NCI-H322M lung 103% | HOP-62 NSCLC 104% | NCI-H460 lung 118% | HOP-92 NSCLC 114% | NCI-H522 lung 85.1% | A549/ATCC NSCLC 97.1% | 786-0 renal 104% | COLO 205 colon 107%

COc1ccc(-c2nn(-c3ccc(NC(=O)Nc4cc(C(F)(F)F)cc(C(F)(F)F)c4)cc3)cc2-c2ccncc2)cc1Cl
inactive: NCI-H322M lung 30.9% | HOP-62 NSCLC 19.5% | A549/ATCC NSCLC 14.6%
active: NCI-H23 lung 8.51% | NCI-H226 lung 0.753% | NCI-H460 lung -2.26% | HOP-92 NSCLC -21.6% | NCI-H522 lung -8.92% | 786-0 renal 1.94% | COLO 205 colon -33.4%

Cc1ccc(/C=C2/C(=O)Nc3cc(Cl)c(-c4csc(N)n4)cc32)cc1
inactive: NCI-H23 lung 75% | NCI-H226 lung 80.8% | NCI-H322M lung 81.4% | HOP-62 NSCLC 71.7% | NCI-H460 lung 81.1% | HOP-92 NSCLC 79.4% | NCI-H522 lung 33.7% | A549/ATCC NSCLC 74.1% | 786-0 renal 87.8% | COLO 205 colon 82.1%

CS(=O)(=O)Nc1cccc(-c2ccc3ncnc(Nc4cncc(Cl)c4)c3c2)c1
inactive: NCI-H23 lung 47.1% | NCI-H226 lung 52.5% | NCI-H322M lung 19.9% | HOP-62 NSCLC 40.5% | NCI-H460 lung 44.9% | HOP-92 NSCLC 11.2% | NCI-H522 lung 28.1% | A549/ATCC NSCLC 30.5% | 786-0 renal 10.1%
active: COLO 205 colon 5.27%

[2H]c1nc(Nc2ncc(F)c(-c3cc(F)c4nc(C)n(C(C)C)c4c3)n2)c([2H])c([2H])c1CN1CCN(CC)CC1
inactive: NCI-H23 lung 48.7% | NCI-H226 lung 41.5% | NCI-H322M lung 41.1% | HOP-62 NSCLC 51.2% | NCI-H460 lung 43.9% | HOP-92 NSCLC 59.1% | NCI-H522 lung 66.1% | A549/ATCC NSCLC 36.2% | 786-0 renal 52.8% | COLO 205 colon 15.6%

O=C1CN(CCN2CC(=O)NC(=O)C2)CC(=O)N1
inactive: NCI-H23 lung 95.9% | NCI-H226 lung 94.7% | NCI-H322M lung 84.3% | HOP-62 NSCLC 93.4% | NCI-H460 lung 117% | HOP-92 NSCLC 72.3% | NCI-H522 lung 97.1% | A549/ATCC NSCLC 101% | 786-0 renal 97.1% | COLO 205 colon 118%

CSc1ccc(C(=O)C[n+]2cccc(C)c2)cc1
inactive: NCI-H23 lung 102% | NCI-H226 lung 94.3% | NCI-H322M lung 102% | HOP-62 NSCLC 107% | NCI-H460 lung 109% | HOP-92 NSCLC 105% | NCI-H522 lung 110% | A549/ATCC NSCLC 105% | 786-0 renal 100% | COLO 205 colon 109%

CC(C)(c1ccc(OCC(O)CNCc2ccco2)cc1)c1ccc(OCC(O)CNCc2ccco2)cc1 (stereo not given)
inactive: NCI-H23 lung 93.4% | NCI-H226 lung 94.6% | NCI-H322M lung 99.4% | HOP-62 NSCLC 82.2% | NCI-H460 lung 98% | HOP-92 NSCLC 57.4% | NCI-H522 lung 86% | A549/ATCC NSCLC 81.2% | 786-0 renal 70.8% | COLO 205 colon 85.5%

FC(F)(F)c1cn(CCN2CCOCC2)c2ncnc(Cl)c12
inactive: NCI-H23 lung 66.1% | NCI-H226 lung 101% | NCI-H322M lung 87.4% | HOP-62 NSCLC 55.9% | NCI-H460 lung 84.3% | NCI-H522 lung 20.5% | A549/ATCC NSCLC 94.5% | 786-0 renal 113% | COLO 205 colon 76.5%
active: HOP-92 NSCLC -62.3%

Nc1nccc2c1ccn2-c1ccc(NC(=O)c2ccc(N3CCOCC3)c(C(F)(F)F)c2)cc1
inactive: NCI-H23 lung 33% | NCI-H226 lung 63.1% | NCI-H322M lung 38.9% | NCI-H522 lung 23.1% | A549/ATCC NSCLC 11.9%
active: HOP-62 NSCLC -43% | NCI-H460 lung 1.76% | HOP-92 NSCLC -25% | 786-0 renal -45.5% | COLO 205 colon -54.7%

COc1cc2c(cc1OCCCCC(=O)Nc1ccc(-c3nc4ccccc4s3)cc1)N=C[C@@H]1CCCN1C2=O
active: NCI-H23 lung -11.4% | NCI-H226 lung -43.7% | NCI-H322M lung -0.382% | HOP-62 NSCLC -2.65% | NCI-H460 lung -19.5% | HOP-92 NSCLC -53% | NCI-H522 lung -54% | A549/ATCC NSCLC -42.2% | 786-0 renal -6.44% | COLO 205 colon -60.5%

COc1cc(NC(C)CCCN2C(=O)c3ccccc3C2=O)c2ncccc2c1OC (stereo not given)
inactive: NCI-H23 lung 91.6% | NCI-H226 lung 98.2% | NCI-H322M lung 79.5% | HOP-62 NSCLC 80.7% | NCI-H460 lung 103% | HOP-92 NSCLC 45.4% | NCI-H522 lung 70.8% | A549/ATCC NSCLC 100% | 786-0 renal 91.1% | COLO 205 colon 101%

Cc1c(C(C)(C)C)cc(C(C)(C)C)c2c1CN(C)CO2
inactive: NCI-H23 lung 102% | NCI-H226 lung 111% | NCI-H322M lung 105% | HOP-62 NSCLC 103% | NCI-H460 lung 123% | HOP-92 NSCLC 112% | NCI-H522 lung 93.4% | A549/ATCC NSCLC 111% | 786-0 renal 105% | COLO 205 colon 105%

Cc1cc2nc(-c3c(N)ncc(C#N)c3-c3ccc(Cl)cc3)[nH]c2cc1C
inactive: NCI-H23 lung 50% | NCI-H226 lung 91.7% | NCI-H322M lung 81.1% | HOP-62 NSCLC 83.5% | NCI-H460 lung 43.2% | HOP-92 NSCLC 10.6% | NCI-H522 lung 41.2% | A549/ATCC NSCLC 36.4% | 786-0 renal 75.1% | COLO 205 colon 67.4%

O=C(O)c1ccc(-n2cc(/C=N/Nc3ccc(F)cc3)c(-c3cccc(C(F)(F)F)c3)n2)cc1
inactive: NCI-H23 lung 81% | NCI-H226 lung 92.5% | NCI-H322M lung 76.5% | HOP-62 NSCLC 96.1% | NCI-H460 lung 81.6% | HOP-92 NSCLC 95.9% | NCI-H522 lung 36.3% | A549/ATCC NSCLC 65.7% | 786-0 renal 79.9% | COLO 205 colon 105%
